Measured values reported in PubChem BioAssay AID1159580 (chemical genetic matrix, 2015).
Where “and” joins values, the source holds several entries; their conditions need not be identical. Equal values may be shown once. About 2,000 (36%) of roughly 5,500 compounds were called active. Roughly 18% stayed inconclusive and do not appear here. No stated cut-off is given here; in the data, active means normalized growth mostly below about 0.91 (no sharp cut-off); inconclusive means no clear call, values can overlap the other calls; inactive means mostly above about 0.92. The list shows a part of the results.

Experiment: chemical genetic growth profiling, strain panel (AID 1159580);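 further: tested at 20 µM; growth read once vehicle control cultures reached saturation at 30 °C; 1 = growth at the plate median or of vehicle wells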
Conditions: growth OD

Measured: normalized growth

CN(C)c1nc(N(C)C)nc(N(C)C)n1
inactive: S. cerevisiae deletion strains, locus YKL009W, strain mrt4, stronger effect = lower value 1 | S. cerevisiae deletion strains, locus YKL068W, stronger effect = lower value 1.01 | S. cerevisiae deletion strains, locus YKL085W, strain MDH1 (second series), stronger effect = lower value 1.01 | S. cerevisiae deletion strains, locus YKL085W, strain MDH1, stronger effect = lower value 1.01 | S. cerevisiae deletion strains, locus YKL160W, strain elf1, stronger effect = lower value 0.985 | S. cerevisiae deletion strains, locus YKL190W, strain CNB1, stronger effect = lower value 1.01 | S. cerevisiae deletion strains, locus YKR001C, strain vps1, stronger effect = lower value 1.01 | S. cerevisiae deletion strains, locus YKR026C, strain gcn3, stronger effect = lower value 0.978 | S. cerevisiae deletion strains, locus YKR091W, strain srl3, stronger effect = lower value 0.962 | S. cerevisiae deletion strains, locus YLL001W, strain dnm1, stronger effect = lower value 0.969 | S. cerevisiae deletion strains, locus YLL026W, stronger effect = lower value 0.977 | S. cerevisiae deletion strains, locus YLL041C, strain sdh2, stronger effect = lower value 0.983 | S. cerevisiae deletion strains, locus YLR027C, strain aat2, stronger effect = lower value 0.969 | S. cerevisiae deletion strains, locus YLR039C, strain RIC1, stronger effect = lower value 0.964 | S. cerevisiae deletion strains, locus YLR058C, strain SHM2, stronger effect = lower value 1.01 | S. cerevisiae deletion strains, locus YLR102C, strain apc9, stronger effect = lower value 1.01 | S. cerevisiae deletion strains, locus YLR113W, strain HOG1, stronger effect = lower value 0.948 | S. cerevisiae deletion strains, locus YLR221C, strain rsa3, stronger effect = lower value 0.945 | S. cerevisiae deletion strains, locus YLR258W, strain gsy2, stronger effect = lower value 0.987 | S. cerevisiae deletion strains, locus YLR262C, strain YPT6 (second series), stronger effect = lower value 0.932 | S. cerevisiae deletion strains, locus YLR262C, strain YPT6, stronger effect = lower value 0.986 | S. cerevisiae deletion strains, locus YLR268W, strain sec22, stronger effect = lower value 1.02 | S. cerevisiae deletion strains, locus YLR320W, strain mms22, stronger effect = lower value 0.949 | S. cerevisiae deletion strains, locus YLR330W, strain CHS5, stronger effect = lower value 1.01 | S. cerevisiae deletion strains, locus YLR342W, strain FKS1 (second series), stronger effect = lower value 1 | S. cerevisiae deletion strains, locus YLR342W, strain FKS1, stronger effect = lower value 0.968 | S. cerevisiae deletion strains, locus YLR357W, strain rsc2, stronger effect = lower value 0.978 | S. cerevisiae deletion strains, locus YLR370C, strain arc18, stronger effect = lower value 0.964 | S. cerevisiae deletion strains, locus YLR371W, strain rom2, stronger effect = lower value 1.01 | S. cerevisiae deletion strains, locus YLR384C, strain iki3, stronger effect = lower value 0.951 | S. cerevisiae deletion strains, locus YLR418C, strain cdc73, stronger effect = lower value 1.05 | S. cerevisiae deletion strains, locus YML016C, strain PPZ1, stronger effect = lower value 1.01 | S. cerevisiae deletion strains, locus YML032C, strain rad52, stronger effect = lower value 1.02 | S. cerevisiae deletion strains, locus YML120C, strain ndi1, stronger effect = lower value 0.952 | S. cerevisiae deletion strains, locus YML124C, strain tub3, stronger effect = lower value 1.02 | S. cerevisiae deletion strains, locus YMR058W, strain fet3, stronger effect = lower value 0.969 | S. cerevisiae deletion strains, locus YMR078C, strain ctf18, stronger effect = lower value 1.02 | S. cerevisiae deletion strains, locus YMR125W, strain sto1, stronger effect = lower value 0.97 | S. cerevisiae deletion strains, locus YMR129W, stronger effect = lower value 0.992 | S. cerevisiae deletion strains, locus YMR205C, strain PFK2, stronger effect = lower value 0.945 | S. cerevisiae deletion strains, locus YMR223W, strain ubp8, stronger effect = lower value 1.02 | S. cerevisiae deletion strains, locus YMR231W, strain pep5, stronger effect = lower value 0.979 | S. cerevisiae deletion strains, locus YMR263W, strain SAP30, stronger effect = lower value 1.01 | S. cerevisiae deletion strains, locus YMR307W, strain GAS1, stronger effect = lower value 1.03 and 1.01 | S. cerevisiae deletion strains, locus YNL067W, strain RPL9B, stronger effect = lower value 1 | S. cerevisiae deletion strains, locus YNL071W, strain lat1, stronger effect = lower value 0.982 | S. cerevisiae deletion strains, locus YNL128W, strain TEP1, stronger effect = lower value 1.02 | S. cerevisiae deletion strains, locus YNL153C, strain GIM3, stronger effect = lower value 0.995 | S. cerevisiae deletion strains, locus YNL175C, strain NOP13, stronger effect = lower value 0.992 | S. cerevisiae deletion strains, locus YNL183C, strain NPR1, stronger effect = lower value 0.92 | S. cerevisiae deletion strains, locus YNL197C, strain WHI3, stronger effect = lower value 0.997 | S. cerevisiae deletion strains, locus YNL209W, strain ssb2, stronger effect = lower value 0.978 | S. cerevisiae deletion strains, locus YNL224C, strain SQS1, stronger effect = lower value 0.993 | S. cerevisiae deletion strains, locus YNL233W, strain BNI4, stronger effect = lower value 1 | S. cerevisiae deletion strains, locus YNL248C, strain rpa49, stronger effect = lower value 0.959 | S. cerevisiae deletion strains, locus YNL250W, strain rad50, stronger effect = lower value 1.04 | S. cerevisiae deletion strains, locus YNL271C, strain bni1, stronger effect = lower value 1.02 | S. cerevisiae deletion strains, locus YNL298W, strain CLA4, stronger effect = lower value 1.02 | S. cerevisiae deletion strains, locus YNL307C, strain MCK1, stronger effect = lower value 1.02 | S. cerevisiae deletion strains, locus YNL322C, strain KRE1 (second series), stronger effect = lower value 0.954 | S. cerevisiae deletion strains, locus YNL322C, strain KRE1, stronger effect = lower value 0.996 | S. cerevisiae deletion strains, locus YNR049C, strain mso1, stronger effect = lower value 0.96 | S. cerevisiae deletion strains, locus YNR052C, strain pop2, stronger effect = lower value 1.02 | S. cerevisiae deletion strains, locus YOL006C, strain TOP1, stronger effect = lower value 1 | S. cerevisiae deletion strains, locus YOL012C, strain htz1 0.788 | S. cerevisiae deletion strains, locus YOL147C, strain pex11, stronger effect = lower value 1.02 | S. cerevisiae deletion strains, locus YOR001W, strain rrp6, stronger effect = lower value 0.987 | S. cerevisiae deletion strains, locus YOR061W, strain CKA2, stronger effect = lower value 1.01 | S. cerevisiae deletion strains, locus YOR069W, strain VPS5, stronger effect = lower value 1 | S. cerevisiae deletion strains, locus YOR070C, strain gyp1, stronger effect = lower value 0.984 | S. cerevisiae deletion strains, locus YOR080W, strain dia2, stronger effect = lower value 0.974 | S. cerevisiae deletion strains, locus YOR083W, strain WHI5 (second series), stronger effect = lower value 1.03 | S. cerevisiae deletion strains, locus YOR083W, strain WHI5, stronger effect = lower value 0.956 | S. cerevisiae deletion strains, locus YOR106W, strain vam3, stronger effect = lower value 0.928 | S. cerevisiae deletion strains, locus YOR136W, strain idh2, stronger effect = lower value 1.02 | S. cerevisiae deletion strains, locus YOR144C, strain elg1, stronger effect = lower value 1.01 | S. cerevisiae deletion strains, locus YOR184W, strain ser1, stronger effect = lower value 1.02 | S. cerevisiae deletion strains, locus YOR231W, strain MKK1, stronger effect = lower value 0.962 | S. cerevisiae deletion strains, locus YOR265W, strain rbl2, stronger effect = lower value 0.971 | S. cerevisiae deletion strains, locus YOR270C, strain vph1, stronger effect = lower value 0.953 | S. cerevisiae deletion strains, locus YOR290C, strain snf2, stronger effect = lower value 0.919 | S. cerevisiae deletion strains, locus YOR316C, strain cot1, stronger effect = lower value 1.02 | S. cerevisiae deletion strains, locus YPL051W, strain arl3, stronger effect = lower value 0.979 | S. cerevisiae deletion strains, locus YPL055C, strain LGE1, stronger effect = lower value 1.01 | S. cerevisiae deletion strains, locus YPL078C, strain atp4, stronger effect = lower value 0.975 | S. cerevisiae deletion strains, locus YPL106C, strain sse1, stronger effect = lower value 0.951 | S. cerevisiae deletion strains, locus YPL240C, strain hsp82, stronger effect = lower value 0.974 | S. cerevisiae deletion strains, locus YPL256C, strain CLN2, stronger effect = lower value 0.975 | S. cerevisiae deletion strains, locus YPR119W, strain clb2, stronger effect = lower value 1.01 | S. cerevisiae deletion strains, locus YPR141C, strain kar3, stronger effect = lower value 1.02 | S. cerevisiae deletion strains, locus YPR163C, strain tif3, stronger effect = lower value 1.02 | S. cerevisiae deletion strains, locus YPR167C, strain met16, stronger effect = lower value 1.01 | S. cerevisiae deletion strains, strain wtn01, stronger effect = lower value 1.02 | S. cerevisiae strains, strain wild type, stronger effect = lower value 1.01
